Test results: PubChem BioAssay AID1159580 (chemical genetic matrix, 2015)
Where “and” joins values, the source holds several entries; their conditions need not be identical. Identical values can stand only once. Screen size: about 5,500 compounds; about 2,000 (36%) were called active. Not shown: some 18% with an inconclusive outcome. Rule as the data show it: active = normalized growth mostly below about 0.91 (no sharp cut-off); inconclusive = no clear call, values can overlap the other calls; inactive = mostly above about 0.92. The list shows a part of the results.

Assay: chemical genetic growth profiling, strain panel (AID 1159580);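 also: tested at 20 µM; growth read once vehicle control cultures reached saturation at 30 °C; 1 = growth at the plate median or of vehicle wells; lower values mean less growth of the strain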
Conditions: S. cerevisiae deletion strains, growth OD

Measured: normalized growth

COc1cc(/C=C/C(=O)O)cc(OC)c1OC
inactive: locus YAL021C, strain ccr4, active compounds read low 0.979 | locus YAL026C, strain drs2, active compounds read low 0.999 | locus YAL030W, strain snc1, active compounds read low 0.988 | locus YBL061C, strain skt5, active compounds read low 0.993 | locus YBR009C, strain hhf1, active compounds read low 1.02 | locus YBR021W, strain FUR4, active compounds read low 0.998 | locus YBR023C, strain chs3, active compounds read low 0.993 | locus YBR171W, strain sec66, active compounds read low 1 | locus YBR229C, strain ROT2, active compounds read low 1.01 | locus YBR231C, strain swc5, active compounds read low 0.941 | locus YBR279W, strain paf1, active compounds read low 0.973 | locus YCL011C, strain gbp2, active compounds read low 0.99 | locus YCL016C, strain dcc1, active compounds read low 0.994 | locus YCL029C, strain bik1, active compounds read low 1.01 | locus YCL061C, strain MRC1, active compounds read low 1 | locus YCL069W, strain vba3, active compounds read low 0.992 | locus YCR088W, strain abp1, active compounds read low 0.989 | locus YDL005C, strain med2, active compounds read low 0.979 | locus YDL035C, strain GPR1, active compounds read low 1.01 | locus YDL040C, strain nat1, active compounds read low 0.99 | locus YDL074C, strain BRE1, active compounds read low 1.02 | locus YDL101C, strain DUN1, active compounds read low 1.01 | locus YDL134C, strain PPH21, active compounds read low 1.02 | locus YDL185W, strain tfp1, active compounds read low 1.01 | locus YDL192W, strain arf1, active compounds read low 1.01 | locus YDR001C, strain nth1, active compounds read low 0.985 | locus YDR069C, strain doa4, active compounds read low 0.991 | locus YDR101C, strain arx1, active compounds read low 1.01 | locus YDR137W, strain rgp1, active compounds read low 1 | locus YDR159W, strain sac3, active compounds read low 0.986 | locus YDR162C, strain NBP2, active compounds read low 1.03 | locus YDR195W, strain ref2 0.99 | locus YDR297W, strain sur2, active compounds read low 1 | locus YDR318W, strain mcm21, active compounds read low 1.01 | locus YDR334W, strain swr1, active compounds read low 0.987 | locus YDR335W, strain msn5, active compounds read low 0.987 | locus YDR388W, active compounds read low 1.01 | locus YDR392W, strain spt3, active compounds read low 0.946 | locus YDR502C, strain sam2, active compounds read low 0.991 | locus YEL003W, strain gim4, active compounds read low 0.994 | locus YEL037C, strain rad23, active compounds read low 0.984 | locus YEL061C, strain CIN8 (second series), active compounds read low 0.99 | locus YEL061C, strain CIN8, active compounds read low 1.01 | locus YER015W, strain faa2, active compounds read low 0.975 | locus YER016W, strain bim1, active compounds read low 0.99 | locus YER110C, active compounds read low 1.03 | locus YER111C, strain swi4, active compounds read low 0.984 | locus YER155C, strain BEM2 (second series), active compounds read low 1.01 | locus YER155C, strain BEM2, active compounds read low 1.01 | locus YER167W, strain BCK2, active compounds read low 1.01 | locus YFR010W, strain ubp6, active compounds read low 0.988 | locus YGL078C, strain dbp3, active compounds read low 1.02 | locus YGL086W, strain mad1, active compounds read low 0.997 | locus YGL167C, strain pmr1, active compounds read low 0.982 | locus YGL173C, strain kem1, active compounds read low 0.985 | locus YGL227W, strain vid30, active compounds read low 0.997 | locus YGL240W, strain doc1, active compounds read low 1 | locus YGL248W, strain PDE1, active compounds read low 1.02 | locus YGL253W, strain hxk2, active compounds read low 0.993 | locus YGR078C, strain PAC10, active compounds read low 1.01 | locus YGR135W, strain pre9, active compounds read low 1.02 | locus YGR252W, strain gcn5, active compounds read low 1.02 | locus YHR013C, strain ard1, active compounds read low 0.967 | locus YHR027C, strain rpn1, active compounds read low 1 | locus YHR030C, strain SLT2, active compounds read low 1 and 1.01 | locus YHR079C, strain IRE1 (second series), active compounds read low 1.03 | locus YHR079C, strain IRE1, active compounds read low 1 | locus YHR094C, strain hxt1, active compounds read low 1.02 | locus YHR129C, strain ARP1, active compounds read low 1.01 | locus YHR142W, strain chs7, active compounds read low 0.986 | locus YHR200W, strain rpn10, active compounds read low 1.02 | locus YIL066C, strain RNR3, active compounds read low 1.01 | locus YIL073C, strain SPO22, active compounds read low 1.08 | locus YIL125W, strain kgd1, active compounds read low 1.01 | locus YIR030C, strain dcg1, active compounds read low 1.02 | locus YJL092W, strain hpr5, active compounds read low 0.991 | locus YJL095W, strain BCK1 (second series), active compounds read low 0.994 | locus YJL095W, strain BCK1, active compounds read low 1.01 and 1.03 | locus YJL115W, strain asf1, active compounds read low 0.976 | locus YJL129C, strain trk1, active compounds read low 0.971 | locus YJL134W, strain LCB3, active compounds read low 1 | locus YJL154C, strain vps35, active compounds read low 0.992 | locus YJL164C, strain tpk1, active compounds read low 0.987 | locus YJL166W, strain qcr8, active compounds read low 0.994 | locus YJL168C, strain set2, active compounds read low 1.01 | locus YJL187C, strain SWE1 (second series), active compounds read low 1.01 | locus YJL187C, strain SWE1, active compounds read low 0.991
